PubChem BioAssay (NCI)
Several values for one entry are separate records, joined by “and”; a condition that tells them apart may be missing. Identical values can stand only once. Compounds without any hit were thinned out: in the full panel of roughly 83,000, 20% have a hit.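 48-hour exposure, single concentration, 96-well plates; percent growth endpoint where 0 means no net growth. Active: below 10.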

What was measured:
Assay in all cases: NCI-60 one-dose screen, 48 h (100 = growth as untreated, 0 = no growth, -100 = all killed)
Conditions in all cases: 10 µM unless noted
NCI-H23 lung = system: NCI-H23 lung
NCI-H226 lung = system: NCI-H226 lung
NCI-H322M lung = system: NCI-H322M lung
HOP-62 NSCLC = system: HOP-62 NSCLC
NCI-H460 lung = system: NCI-H460 lung
HOP-92 NSCLC = system: HOP-92 NSCLC
NCI-H522 lung = system: NCI-H522 lung
A549/ATCC NSCLC = system: A549/ATCC NSCLC
786-0 renal = system: 786-0 renal
COLO 205 colon = system: COLO 205 colon
DU-145 prostate = system: DU-145 prostate
K-562 leukemia = system: K-562 leukemia
MALME-3M melanoma = system: MALME-3M melanoma
MDA-MB-231 breast = system: MDA-MB-231 breast
RXF 393 renal = system: RXF 393 renal
SF-268 CNS = system: SF-268 CNS
SF-295 CNS = system: SF-295 CNS
SF-539 CNS = system: SF-539 CNS
UACC-257 melanoma = system: UACC-257 melanoma
M14 melanoma = system: M14 melanoma

Measured: growth

Cc1ccc(N)cc1S(=O)(=O)O
inactive: NCI-H23 lung 109% and 107% | NCI-H226 lung 109% | NCI-H322M lung 125% and 113% | HOP-62 NSCLC 104% and 112% | NCI-H460 lung 109% and 107% | HOP-92 NSCLC 93.1% | NCI-H522 lung 127% | A549/ATCC NSCLC 108% and 102% | 786-0 renal 107% and 98.5% | COLO 205 colon 109% and 111% | DU-145 prostate 111% and 119% | K-562 leukemia 98.3% and 85.5% | MALME-3M melanoma 122% and 113% | MDA-MB-231 breast 109% | RXF 393 renal 124% and 108% | SF-268 CNS 101% and 102% | SF-295 CNS 111% and 112% | SF-539 CNS 104% and 120% | UACC-257 melanoma 117% and 92.7%

CC(=O)Oc1ccc(C(c2ccc(OC(C)=O)cc2)c2ccccn2)cc1
inactive: NCI-H23 lung 59.7% and 57% | NCI-H226 lung 89.2% and 106% | NCI-H322M lung 30.6% and 64.6% | HOP-62 NSCLC 87.9% and 109% | NCI-H460 lung 105% and 101% | HOP-92 NSCLC 66.1% and 34.1% | NCI-H522 lung 91.4% and 72.6% | A549/ATCC NSCLC 87% and 13.8% | 786-0 renal 101% | COLO 205 colon 24% and 17.9% | DU-145 prostate 96.8% and 106% | K-562 leukemia 89.6% and 99.2% | MALME-3M melanoma 100% and 107% | MDA-MB-231 breast 100% and 102% | RXF 393 renal 71.9% and 16.1% | SF-268 CNS 104% and 99.3% | SF-295 CNS 92.1% | SF-539 CNS 100% and 75.6% | UACC-257 melanoma 96.1% and 88.3% | M14 melanoma 95.1% and 69.3%

OCc1ccccc1F
inactive: NCI-H23 lung 88% | NCI-H226 lung 103% | NCI-H322M lung 105% | HOP-62 NSCLC 97.3% | NCI-H460 lung 48.1% | HOP-92 NSCLC 106% | NCI-H522 lung 71.1% | A549/ATCC NSCLC 93.4% | 786-0 renal 101% | COLO 205 colon 92.3% | DU-145 prostate 11.4% | K-562 leukemia 106% | MALME-3M melanoma 134% | MDA-MB-231 breast 86.3% | RXF 393 renal 77.5% | SF-268 CNS 95.8% | SF-295 CNS 72% | SF-539 CNS 101% | UACC-257 melanoma 107%

CC(=O)C[n+]1ccccc1Sc1ccc(Cl)cc1
inactive: NCI-H23 lung 100% | NCI-H226 lung 91.1% | NCI-H322M lung 99.6% | HOP-62 NSCLC 107% | NCI-H460 lung 77% | HOP-92 NSCLC 98.8% | NCI-H522 lung 108% | A549/ATCC NSCLC 84.6% | 786-0 renal 82.6% | COLO 205 colon 109% | DU-145 prostate 95% | K-562 leukemia 90.9% | MALME-3M melanoma 97.1% | MDA-MB-231 breast 52.3% | RXF 393 renal 109% | SF-268 CNS 74.9% | SF-295 CNS 82.9% | SF-539 CNS 68.8% | UACC-257 melanoma 99% | M14 melanoma 99.3%

O=COCCCc1ccccc1
inactive: NCI-H23 lung 109% | NCI-H226 lung 95.4% | NCI-H322M lung 104% | HOP-62 NSCLC 86.4% | NCI-H460 lung 107% | HOP-92 NSCLC 84.9% | NCI-H522 lung 80.5% | A549/ATCC NSCLC 83.7% | 786-0 renal 105% | COLO 205 colon 106% | DU-145 prostate 112% | K-562 leukemia 104% | MALME-3M melanoma 106% | MDA-MB-231 breast 100% | RXF 393 renal 108% | SF-268 CNS 103% | SF-295 CNS 106% | SF-539 CNS 102% | UACC-257 melanoma 86.5%

O=C(NC(CSSCC(NC(=O)OCc1ccccc1)C(=O)O)C(=O)O)OCc1ccccc1 (stereo unspecified)
inactive: NCI-H23 lung 93.2% and 97.3% | NCI-H226 lung 86.1% | NCI-H322M lung 92.9% and 102% | HOP-62 NSCLC 95% and 81.8% | NCI-H460 lung 95% and 107% | HOP-92 NSCLC 63.8% and 78.5% | NCI-H522 lung 70.3% | A549/ATCC NSCLC 80.5% | 786-0 renal 91.2% and 91.1% | COLO 205 colon 96.4% and 91.5% | DU-145 prostate 101% and 118% | K-562 leukemia 84.7% and 78.1% | MALME-3M melanoma 86.6% and 104% | MDA-MB-231 breast 90.5% and 108% | RXF 393 renal 81% and 113% | SF-268 CNS 92.4% and 107% | SF-295 CNS 89.6% and 103% | SF-539 CNS 93.7% and 91.8% | UACC-257 melanoma 91.9%

Nc1nc(N)c2cc(S(=O)(=O)c3ccccc3)ccc2n1
inactive: NCI-H23 lung 45% and 40.9% | NCI-H226 lung 63.2% and 79.3% | NCI-H322M lung 43.6% and 41.5% | HOP-62 NSCLC 54.8% and 46.3% | NCI-H460 lung 18.3% and 14.7% | HOP-92 NSCLC 64.9% and 92.5% | NCI-H522 lung 46.2% and 68.9% | A549/ATCC NSCLC 13.4% and 25.7% | 786-0 renal 29.5% and 26.8% | COLO 205 colon 53.7% and 58.3% | DU-145 prostate 30.3% and 40.9% | K-562 leukemia 16.7% and 26.1% | MALME-3M melanoma 58.1% and 29% | MDA-MB-231 breast 48.9% and 51.8% | RXF 393 renal 62% and 85.6% | SF-268 CNS 40.1% and 38% | SF-295 CNS 18.9% | SF-539 CNS 30.5% and 21.8% | UACC-257 melanoma 39% and 59.2%

C/C=C/C(=O)OCCCCCCCCCCCC
inactive: NCI-H23 lung 105% | NCI-H226 lung 87.3% | NCI-H322M lung 114% | HOP-62 NSCLC 102% | NCI-H460 lung 108% | HOP-92 NSCLC 96.5% | NCI-H522 lung 96.3% | A549/ATCC NSCLC 84.2% | 786-0 renal 95% | COLO 205 colon 105% | DU-145 prostate 118% | K-562 leukemia 93.3% | MALME-3M melanoma 111% | MDA-MB-231 breast 93.2% | RXF 393 renal 110% | SF-268 CNS 106% | SF-295 CNS 105% | SF-539 CNS 109% | UACC-257 melanoma 94.4%

O=C(O)/C=C/C=C/c1ccccc1
inactive: NCI-H23 lung 104% and 99.9% | NCI-H226 lung 99.4% and 100% | NCI-H322M lung 104% and 107% | HOP-62 NSCLC 102% and 105% | NCI-H460 lung 107% and 112% | HOP-92 NSCLC 99.5% and 102% | NCI-H522 lung 94.8% and 106% | A549/ATCC NSCLC 98.4% and 97.8% | 786-0 renal 105% and 109% | COLO 205 colon 105% and 113% | DU-145 prostate 106% and 109% | K-562 leukemia 114% and 110% | MALME-3M melanoma 103% and 114% | MDA-MB-231 breast 101% and 106% | RXF 393 renal 113% and 120% | SF-268 CNS 101% | SF-295 CNS 105% and 101% | SF-539 CNS 96.7% and 98.6% | UACC-257 melanoma 102% and 93.2%

Cc1c(O)nc(N)[nH]c1=O
inactive: NCI-H23 lung 93.8% | NCI-H226 lung 106% | NCI-H322M lung 104% | HOP-62 NSCLC 99.7% | NCI-H460 lung 104% | HOP-92 NSCLC 108% | NCI-H522 lung 99.5% | A549/ATCC NSCLC 99.9% | 786-0 renal 114% | COLO 205 colon 116% | DU-145 prostate 119% | K-562 leukemia 118% | MALME-3M melanoma 109% | MDA-MB-231 breast 104% | RXF 393 renal 118% | SF-268 CNS 123% | SF-295 CNS 97.4% | SF-539 CNS 106% | UACC-257 melanoma 105% | M14 melanoma 98.5%

O=C(O)c1cccc(Br)c1
inactive: NCI-H23 lung 111% and 102% | NCI-H226 lung 98.5% | NCI-H322M lung 96.4% and 95.8% | HOP-62 NSCLC 95.5% and 100% | NCI-H460 lung 115% and 105% | HOP-92 NSCLC 101% and 102% | NCI-H522 lung 103% and 85.5% | A549/ATCC NSCLC 98.8% and 87% | 786-0 renal 96.4% and 96.8% | COLO 205 colon 115% | DU-145 prostate 113% and 114% | K-562 leukemia 89.4% and 93.6% | MALME-3M melanoma 99.5% and 107% | MDA-MB-231 breast 97.9% and 114% | RXF 393 renal 108% and 107% | SF-268 CNS 101% and 102% | SF-295 CNS 94.3% and 98.2% | SF-539 CNS 94% and 98.7% | UACC-257 melanoma 97.6% and 85.2%

COC(=O)c1nc(=S)[nH]c(C(=O)OC)c1C(=O)c1ccc(OC)cc1
inactive: NCI-H23 lung 97.4% | NCI-H226 lung 90.7% | NCI-H322M lung 104% | HOP-62 NSCLC 123% | NCI-H460 lung 114% | HOP-92 NSCLC 95.9% | NCI-H522 lung 101% | A549/ATCC NSCLC 118% | 786-0 renal 113% | COLO 205 colon 117% | DU-145 prostate 117% | K-562 leukemia 106% | MALME-3M melanoma 97.5% | MDA-MB-231 breast 100% | RXF 393 renal 108% | SF-268 CNS 112% | SF-295 CNS 99.6% | SF-539 CNS 99.3% | UACC-257 melanoma 109%

CCOc1ccc(/C=C\C(=O)O)cc1
inactive: NCI-H23 lung 109% | NCI-H226 lung 114% | NCI-H322M lung 107% | HOP-62 NSCLC 135% | NCI-H460 lung 109% | HOP-92 NSCLC 86.9% | NCI-H522 lung 115% | A549/ATCC NSCLC 104% | 786-0 renal 104% | COLO 205 colon 129% | DU-145 prostate 111% | K-562 leukemia 103% | MALME-3M melanoma 105% | MDA-MB-231 breast 108% | RXF 393 renal 138% | SF-268 CNS 115% | SF-295 CNS 103% | SF-539 CNS 110% | UACC-257 melanoma 109% | M14 melanoma 110%
